PubChem BioAssay (EPA / NIEHS)
Where “and” joins values, the source holds several entries; their conditions need not be identical. Equal values may be shown once. Inconclusive results are not listed. The source holds several records for some structures; these can differ, active in one and inactive in another. Calls of active or inactive are those of the source. The calls were made as follows, unless noted: active = hit-call score of the fitted dose curve at least 0.9, where 1 is the maximum; inconclusive = response in the unintended direction; inactive = score below 0.9.

Experiments:
[1] = biological target: Cellular tumor antigen p53 (Homo sapiens) (UniProt P04637); assay: TOX21_p53_BLA_p2_ratio: Tox21 HCT-116 p53 Agonism Beta-lactamase Assay, Ratio, Phase 2 (AID 2283592)
How it was run: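 HCT-116 cells with p53-responsive beta-lactamase reporter, 4000 cells/well, preincubated 5 h, then compound in DMSO (217-fold dilution) for 16 h at 37C. CCF4-AM substrate 2 h at room temperature; 460/530 nm emission ratio fitted upward versus DMSO.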

[2] = TOX21_p53_BLA_p3_viability: Viability Assessment in the Tox21 HCT-116 p53 Agonism Beta-lactamase Assay, Phase 3 (AID 2283593)
How it was run: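 Cellular ATP was quantified by CellTiter-Glo luminescence, read after 30 min at room temperature. Beforehand, HCT116 cells (4000/well) received compound 5 h post-seeding, 217-fold diluted from DMSO, then incubated 16 h at 37C.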

[3] = biological target: Cellular tumor antigen p53 (Homo sapiens) (UniProt P04637); assay: TOX21_p53_BLA_p5_ratio: Tox21 HCT-116 p53 Agonism Beta-lactamase Assay, Ratio, Phase 5 (AID 2283599)
How it was run: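 Beta-lactamase reporter ratio (blue 460 nm over green 530 nm, 405 nm excitation) after 2 h CCF4-AM loading, in HCT-116 cells exposed 16 h at 37 C to compounds pinned at 217-fold dilution. Increases relative to DMSO baseline scored.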

[4] = biological target: Cellular tumor antigen p53 (Homo sapiens) (UniProt P04637); assay: TOX21_p53_BLA_p4_ratio: Tox21 HCT-116 p53 Agonism Beta-lactamase Assay, Ratio, Phase 4 (AID 2283601)
How it was run: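 Signal is the blue/green (460nm/530nm) ratio of cleaved versus uncleaved CCF4-AM substrate, read after 2 h substrate loading. Cells were HCT116 carrying the p53-responsive beta-lactamase reporter, dosed 16 h at 37C, 5% CO2; CellTiter-Glo measured in parallel.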

[5] = biological target: Cellular tumor antigen p53 (Homo sapiens) (UniProt P04637); assay: TOX21_p53_BLA_p3_ratio: Tox21 HCT-116 p53 Agonism Beta-lactamase Assay, Ratio, Phase 3 (AID 2283596)
How it was run: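 HCT116 p53-bla cells (4000/well) given compound in DMSO (217-fold dilution) after 5 h, incubated 16 h at 37C. CCF4-AM substrate 2 h at room temperature; 460/530 nm emission ratio, gain fitted against DMSO.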

[6] = TOX21_p53_BLA_p4_viability: Viability Assessment in the Tox21 HCT-116 p53 Agonism Beta-lactamase Assay, Phase 4 (AID 2283597);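 also: hits lower the luminescence signal meaning cytotoxicity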
How it was run: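 HCT-116 p53-bla cells, 4000/well, dosed after 5 h attachment and incubated 16 h at 37 °C, 5% CO2. Viability from CellTiter-Glo ATP luminescence after 30 min at room temperature, taken after the beta-lactamase read; loss of signal indicates cytotoxicity.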

[7] = TOX21_p53_BLA_p5_viability: Viability Assessment in the Tox21 HCT-116 p53 Agonism Beta-lactamase Assay, Phase 5 (AID 2283600)
How it was run: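 HCT-116 p53 beta-lactamase reporter cells, 4000/well, were exposed to compound (pin transfer, 217-fold dilution) for 16 hours at 37C. Cellular ATP was read by CellTiter-Glo luminescence after 30 min at room temperature.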

[8] = biological target: PGR (gene 5241) (UniProt P06401); assay: TOX21_PR_BLA_Followup_Antagonist_ratio: Tox21 HEK293 Progesterone Receptor (PR) Antagonism Beta-lactamase Follow-Up Assay, Ratio (AID 2283934)
How it was run: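 PR-UAS-bla HEK293T cells, 3,000/well in 2% charcoal-stripped FBS, given compound plus 1nM R5020 agonist for 16 hr at 37C. Beta-lactamase FRET substrate 2 hours, ratio cleaved/uncleaved fluorescence; viability by CellTiter-Glo in same wells.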

[9] = TOX21_PR_BLA_Followup_Agonist_viability: Viability Assessment in the Tox21 HEK293 Progesterone Receptor (PR) Agonism Beta-lactamase Follow-Up Assay (AID 2283935);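 also: signal loss means lower viability so actives are cytotoxic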
How it was run: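 PR-UAS-bla HEK293T cells in 2% charcoal-stripped FBS medium, plated 6 hr before compound addition, exposed 16 hr at 37C. Viability read by CellTiter-Glo ATP luminescence after 30 min at room temperature, in the same wells as the beta-lactamase readout.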

[10] = TOX21_PR_LUC_Followup_Agonist_viability: Viability Assessment in the Tox21 HEK293 Progesterone Receptor (PR) Agonism Luciferase Follow-Up Assay (AID 2283941);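 also: loss of signal means cytotoxicity so actives lower viability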
How it was run: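 HEK293-PR-A-luc cells, kept in 10% charcoal-stripped FBS medium, were treated with compounds for 16 h at 37C. Viability read as cellular ATP by luciferase-coupled luminescence; loss of signal indicates cytotoxicity.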

[11] = CCTE_Harrill_HTTr_Viability_MCF7: CCTE's 6-hour Cell Viability Assessment for the High-Throughput Transcriptomics (HTTr) Platform, in MCF-7 cells cultured in DMEM + 10% fetal bovine serum, Harrill Lab (AID 2284010; active = hit-call score of the fitted dose curve at least 0.9, where 1 is the maximum; inactive = score below 0.9)
How it was run: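 MCF-7 cells in DMEM + 10% FBS, 384-well, exposed 6 h to an eight-point dilution series. Membrane integrity scored by high-content imaging of propidium iodide exclusion; bidirectional fit versus DMSO.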

[12] = CCTE_Harrill_HTTr_Apoptosis_MCF7: CCTE's 6-hour Apoptosis Assessment for the High-Throughput Transcriptomics (HTTr) Platform, in MCF-7 cells cultured in DMEM + 10% fetal bovine serum, Harrill Lab (AID 2284011; active = hit-call score of the fitted dose curve at least 0.9, where 1 is the maximum; inactive = score below 0.9)
How it was run: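 MCF-7 cells in DMEM + 10% FBS exposed 6 h to chemicals over an eight-point dilution series. Caspase-3/7 activation imaged by high-content CellEvent Green staining; fitted bidirectionally versus DMSO.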

[13] = TOX21_PR_LUC_Followup_Antagonist_viability: Viability Assessment in the Tox21 HEK293 Progesterone Receptor (PR) Antagonism Luciferase Follow-Up Assay (AID 2283940)
How it was run: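 HEK293-PR-A-luc cells kept in charcoal-stripped FBS medium were plated 5 h before compound addition, then exposed 16 h at 37C; viability read as cellular ATP by luciferase luminescence, loss of signal indicating cytotoxicity.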

[14] = UKN5_HCS_SBAD2_cell_viability: Viability Assessment in the University of Konstanz (UKN) Leist Lab Neurite Outgrowth Assay in human iPSC-derived immature Dorsal Root Ganglia Neurons (UKN5) (AID 2284056; active = hit-call score of the fitted dose curve at least 0.9, where 1 is the maximum; inactive = score below 0.9)
How it was run: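 iPSC-derived immature peripheral neurons (SBAD2) seeded on Matrigel with CHIR99021, SU5402 and DAPT, dosed 1 h later for 24 h. Viability from Hoechst H-33342 and calcein-AM live staining, high-content imaging; bidirectional fit versus DMSO.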

[15] = UKN5_HCS_SBAD2_neurite_outgrowth: University of Konstanz (UKN) Leist Lab Neurite Outgrowth Assay in human iPSC-derived immature Dorsal Root Ganglia Neurons (UKN5) (AID 2284070; active = hit-call score of the fitted dose curve at least 0.9, where 1 is the maximum; inactive = score below 0.9); settings: actives raise or lower the signal
How it was run: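 SBAD2 iPSC-derived immature peripheral neurons on Matrigel, 100.000 cells/cm2, medium with CHIR99021 (1.5 uM), SU5402 (5 uM), DAPT (5 uM); compound added 1 h post-seeding for 24 h. Calcein-AM neurite area by high-content imaging; Hoechst H-33342 viability; bidirectional fit vs DMSO.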

[16] = UKN2_HCS_IMR90_neural_migration: University of Konstanz (UKN) Leist Lab Neural Crest Cell Migration Assay in human induced IMR90 Pluripotent Stem Cells (UKN2) (AID 2284204; active = hit-call score of the fitted dose curve at least 0.9, where 1 is the maximum; inactive = score below 0.9); settings: actives raise or lower the signal
How it was run: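 Migration of human IMR90-derived neural crest cells into a stopper-defined gap is imaged after 24 h chemical treatment. Activity is fitted bidirectionally relative to DMSO.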

[17] = UKN4_HCS_LUHMES_neurite_outgrowth: University of Konstanz (UKN) Leist Lab Neurite Outgrowth Assay in human LUHMES cells (UKN4) (AID 2284206; active = hit-call score of the fitted dose curve at least 0.9, where 1 is the maximum; inactive = score below 0.9); settings: actives raise or lower the signal
How it was run: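 Human LUHMES neuronal precursors, differentiated 2 days then replated without cAMP and GDNF, exposed to compounds for 24 h. Neurite area imaged by high-content microscopy after calcein-AM live staining; Hoechst H-33342 for viability; bidirectional fit versus DMSO.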

[18] = UKN2_HCS_IMR90_cell_viability: Viability Assessment in the University of Konstanz (UKN) Leist Lab Neural Crest Cell Migration Assay in human induced IMR90 Pluripotent Stem Cells (UKN2) (AID 2284233; active = hit-call score of the fitted dose curve at least 0.9, where 1 is the maximum; inactive = score below 0.9;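 also: viability of neural crest cells differentiated from IMR90 iPSC measured by calcein-AM fluorescence imaging; cells exposed to compound for 24 h after a 24 h migration phase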)
How it was run: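 Human IMR90-derived neural crest cells were allowed to migrate for 24 h into a cell-free zone, then exposed to test chemicals for 24 h. Calcein-AM and Hoechst staining with high-content imaging gave viability, analysed against DMSO baseline.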

Measured: AC50

Chain of Cellular tumor antigen p53 (Homo sapiens) (P04637 whole entry, looked up): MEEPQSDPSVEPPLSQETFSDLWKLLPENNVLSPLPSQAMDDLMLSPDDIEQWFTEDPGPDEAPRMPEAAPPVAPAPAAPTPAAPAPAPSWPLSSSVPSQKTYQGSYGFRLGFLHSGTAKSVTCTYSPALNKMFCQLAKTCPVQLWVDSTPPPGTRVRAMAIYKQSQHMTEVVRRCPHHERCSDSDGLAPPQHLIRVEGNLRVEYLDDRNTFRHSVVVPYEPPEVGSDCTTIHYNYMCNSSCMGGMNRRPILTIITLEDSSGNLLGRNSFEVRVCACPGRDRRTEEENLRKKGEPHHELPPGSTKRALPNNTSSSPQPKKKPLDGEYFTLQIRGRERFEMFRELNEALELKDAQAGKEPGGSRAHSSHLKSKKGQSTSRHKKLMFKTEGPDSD
Chain of PGR (gene 5241) (P06401 whole entry, looked up): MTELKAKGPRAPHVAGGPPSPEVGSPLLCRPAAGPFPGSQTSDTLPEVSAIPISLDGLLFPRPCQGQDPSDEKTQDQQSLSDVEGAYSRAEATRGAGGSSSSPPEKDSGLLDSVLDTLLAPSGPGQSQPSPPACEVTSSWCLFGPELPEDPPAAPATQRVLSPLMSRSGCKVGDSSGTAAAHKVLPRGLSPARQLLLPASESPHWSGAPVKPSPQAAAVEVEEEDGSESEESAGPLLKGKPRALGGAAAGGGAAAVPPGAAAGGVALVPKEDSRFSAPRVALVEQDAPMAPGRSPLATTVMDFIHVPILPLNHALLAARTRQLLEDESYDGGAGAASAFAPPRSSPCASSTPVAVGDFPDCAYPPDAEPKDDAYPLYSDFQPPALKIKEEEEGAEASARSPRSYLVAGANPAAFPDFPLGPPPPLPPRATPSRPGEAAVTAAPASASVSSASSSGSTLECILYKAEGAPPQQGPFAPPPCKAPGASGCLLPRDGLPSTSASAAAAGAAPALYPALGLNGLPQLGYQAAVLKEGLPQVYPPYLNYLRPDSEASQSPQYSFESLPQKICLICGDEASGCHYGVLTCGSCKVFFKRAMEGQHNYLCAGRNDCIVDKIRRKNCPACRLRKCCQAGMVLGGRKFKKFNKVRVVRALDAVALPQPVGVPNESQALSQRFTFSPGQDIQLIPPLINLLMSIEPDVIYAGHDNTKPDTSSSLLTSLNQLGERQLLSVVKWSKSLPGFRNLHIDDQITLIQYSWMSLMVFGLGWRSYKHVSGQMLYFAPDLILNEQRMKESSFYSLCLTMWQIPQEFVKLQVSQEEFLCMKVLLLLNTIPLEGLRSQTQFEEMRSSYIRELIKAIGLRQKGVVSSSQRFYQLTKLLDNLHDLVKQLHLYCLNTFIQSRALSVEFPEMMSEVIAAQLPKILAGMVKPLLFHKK

Clc1ccc2ccccc2c1
inactive: [1] | [2] | [3] | [4]

CCCCCCCCCCCCCCCl
inactive: [1] | [5] | [6] | [3] | [4]

C[C@]1(O)CC[C@H]2[C@@H]3CCC4=CC(=O)CC[C@]4(C)[C@@]3(F)[C@@H](O)C[C@@]21C
inactive: [1] | [2] | [6] | [7] | [4] | [8] | [9] | [10]

CC(C)NC(C)C
inactive: [1] | [2] | [3] | [7] | [4]

Clc1cc(Cl)c(-c2cc(Cl)c(Cl)cc2Cl)cc1Cl
inactive: [1] | [2] | [3] | [7] | [4]

CC(CCc1ccccc1)NC(C)C(O)c1ccc(O)cc1 (stereo unspecified)
inactive: [1] | [5]

C=C(C#N)CCC#N
inactive: [1] | [2] | [3] | [7]

CN1CCCC(=C(c2cccs2)c2cccs2)C1
inactive: [1] | [5]

C[C@H]1CNCCc2ccc(Cl)cc21
inactive: [1] | [5] | [6] | [4]

CC(N)=S
inactive: [1] | [2] | [7] | [4] | [11] | [12]

C[C@@H]([C@H](O)c1ccccc1)N(C)C
inactive: [1] | [5] | [6] | [3] | [7] | [4]

Cc1nc(N)nc(N)n1
inactive: [1] | [2] | [7] | [4]

CN(C)CCc1c[nH]c2cccc(O)c12
inactive: [1] | [5] | [6] | [3]

C[C@H]1CCC[C@H](O)CCCCCc2cc(O)cc(O)c2C(=O)O1
inactive: [1] | [5] | [3] | [7] | [4] | [9] | [13] | [10]
active: [5] 74.2 µM | [8] 4.51 µM

NC1=NC(=O)N2CC12 (stereo unspecified)
inactive: [1] | [5] | [6] | [3] | [4]

CC(=O)Oc1ccc2c3c1O[C@H]1[C@@H](OC(C)=O)C=C[C@H]4[C@@H](C2)N(C)CC[C@@]341
not listed: [2] | [8] | [9] | [10] | [11] | [12] | [13]
inactive: all other assays above

C(COCC1CO1)OCC1CO1 (stereo unspecified)
inactive: [1] | [5] | [6] | [3] | [7] | [4]

CCCCCCCCCCCCCCCCn1cc[n+](C)c1
active: [1] 51.5 µM and 29.9 µM and 17.5 µM | [5] 9.54 µM | [3] 78.3 µM and 41.3 µM | [4] 71.6 µM and 77.7 µM and 60.1 µM
inactive: [5] | [3] | [4]

CCCN(CCCl)c1c([N+](=O)[O-])cc(C(F)(F)F)cc1[N+](=O)[O-]
inactive: [1] | [2] | [7]

c1ccc2c(c1)Sc1ccccc1N2C[C@@H]1CN2CCC1CC2
active: [4] 43.6 µM
inactive: [1] | [5] | [6] | [3]

Cc1cnc[nH]1
inactive: [1] | [2] | [7] | [4]

CC(Cc1ccccc1)NC=O (stereo unspecified)
inactive: [1] | [5] | [6] | [3] | [7] | [4]

N#CC(Cl)Cl
inactive: [1] | [5] | [6] | [3] | [7] | [4]

CN1C(=O)CN=C(c2ccccc2)c2cc([N+](=O)[O-])ccc21
inactive: [1] | [5] | [6] | [3] | [7]

C[C@]12CC[C@H]3[C@@H](CCC4=C(O)C(=O)CC[C@@H]43)[C@@H]1CC[C@@H]2OC(=O)CCC1CCCC1
inactive: [1] | [5] | [6] | [4]

C=C(Cl)CSC(=S)N(CC)CC
inactive: [1] | [2] | [3] | [4]

[Cl][Sn]([Cl])([Cl])[Cl]
inactive: [1] | [5] | [6] | [3] | [7] | [4]
